Measurements published in PubChem BioAssay (EPA / NIEHS).
Records with an inconclusive call do not appear. Calls of active or inactive are those of the source. Rule for the calls: active = hit-call score of the fitted dose curve at least 0.9, where 1 is the maximum; inconclusive = response in the unintended direction; inactive = score below 0.9. Where a SMILES comes first, the peptide text is derived from it. Bridges are numbered along the chain shown (N, C = ends). [ ]: non-standard residue; d: D form. The star is where a group is joined. Ileψ(thiazoline)Cys = CC[C@H](C)[C@H](N)C1=N[C@H](C(=O)*)CS1; dOrn = NCCC[C@@H](N)C(=O)O

How the values were obtained:
[1] = TOX21_p53_BLA_p2_viability: Viability Assessment in the Tox21 HCT-116 p53 Agonism Beta-lactamase Assay, Phase 2 (AID 2283591);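 note: compound exposure lasted 16 h at 37 °C; actives lower the ATP signal meaning cytotoxicity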
Method in brief: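 HCT-116 p53-bla cells (4000/well) rested 5 h at 37C, then received compounds in DMSO (217-fold dilution) for 16 h at 37C, 5% CO2. After the CCF4 read, CellTiter-Glo was added; ATP luminescence was read after 30 min at room temperature.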

[2] = target: Cellular tumor antigen p53 (Homo sapiens) (UniProt P04637); experiment: TOX21_p53_BLA_p2_ratio: Tox21 HCT-116 p53 Agonism Beta-lactamase Assay, Ratio, Phase 2 (AID 2283592)
Cellular tumor antigen p53 (Homo sapiens), sequence (P04637 whole entry, looked up): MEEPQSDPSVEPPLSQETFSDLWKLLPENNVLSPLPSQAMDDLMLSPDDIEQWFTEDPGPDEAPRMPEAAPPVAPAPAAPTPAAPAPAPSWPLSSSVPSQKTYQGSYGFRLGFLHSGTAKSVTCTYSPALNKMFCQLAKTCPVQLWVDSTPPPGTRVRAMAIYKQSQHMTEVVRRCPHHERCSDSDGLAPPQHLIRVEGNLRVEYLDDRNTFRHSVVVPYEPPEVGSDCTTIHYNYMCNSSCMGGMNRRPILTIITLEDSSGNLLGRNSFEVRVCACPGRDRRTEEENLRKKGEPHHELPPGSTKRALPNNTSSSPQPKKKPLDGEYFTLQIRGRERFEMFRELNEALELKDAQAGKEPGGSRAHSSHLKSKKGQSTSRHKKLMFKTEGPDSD
Method in brief: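 Gain-of-signal p53 agonism was scored from the beta-lactamase FRET ratio (460/530 nm, 405 nm excitation) in HCT116 cells treated 16 h at 37C, 5% CO2, with DMSO serving as negative control and baseline.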

[3] = TOX21_p53_BLA_p3_viability: Viability Assessment in the Tox21 HCT-116 p53 Agonism Beta-lactamase Assay, Phase 3 (AID 2283593);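 note: cells exposed to compound for 16 h before reading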
Method in brief: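 HCT-116 cells (4000/well) rested 5 h at 37C, then got DMSO compounds by pin tool (217-fold dilution) for 16 h at 37C, 5% CO2. After the bla read, CellTiter-Glo was added and luminescence read at 30 min, room temperature.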

[4] = target: Cellular tumor antigen p53 (Homo sapiens) (UniProt P04637); experiment: TOX21_p53_BLA_p3_ratio: Tox21 HCT-116 p53 Agonism Beta-lactamase Assay, Ratio, Phase 3 (AID 2283596)
Method in brief: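 HCT116 p53-bla cells (4000/well) given compound in DMSO (217-fold dilution) after 5 h, incubated 16 h at 37C. CCF4-AM substrate 2 h at room temperature; 460/530 nm emission ratio, gain fitted against DMSO.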

[5] = TOX21_p53_BLA_p4_viability: Viability Assessment in the Tox21 HCT-116 p53 Agonism Beta-lactamase Assay, Phase 4 (AID 2283597);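 note: hits lower the luminescence signal meaning cytotoxicity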
Method in brief: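 Following a 16 h exposure at 37C, the treated HCT116 wells were first read for the FRET ratio. They were then lysed with CellTiter-Glo, and ATP luminescence was recorded after 30 min at room temperature.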

[6] = target: Cellular tumor antigen p53 (Homo sapiens) (UniProt P04637); experiment: TOX21_p53_BLA_p5_ratio: Tox21 HCT-116 p53 Agonism Beta-lactamase Assay, Ratio, Phase 5 (AID 2283599)
Method in brief: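 HCT-116 cells carrying a p53-inducible beta-lactamase reporter were seeded at 4000 cells/well and dosed after 5 h with compound in DMSO (217-fold dilution). After 16 h at 37C, CCF4-AM substrate was added for 2 h, and the 460/530 nm emission ratio was scored as gain-of-signal versus DMSO.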

[7] = TOX21_p53_BLA_p5_viability: Viability Assessment in the Tox21 HCT-116 p53 Agonism Beta-lactamase Assay, Phase 5 (AID 2283600)
Method in brief: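 After the 460/530 nm beta-lactamase measurement, the wells received an ATP-detection luciferase reagent; signal was read 30 min later at RT. Compound treatment lasted 16 h on cells pre-incubated 5 h post-seeding.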

[8] = target: Cellular tumor antigen p53 (Homo sapiens) (UniProt P04637); experiment: TOX21_p53_BLA_p4_ratio: Tox21 HCT-116 p53 Agonism Beta-lactamase Assay, Ratio, Phase 4 (AID 2283601)
Method in brief: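 HCT116 cells carrying an inducible beta-lactamase reporter were plated at 4000 cells/well, rested 5 h, then exposed to compounds in DMSO (217-fold dilution) for 16 h at 37C. CCF4-AM substrate was loaded 2 h at room temperature; 460/530 nm emission ratio scored gain-of-signal versus DMSO.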

Measured: AC50

O=C(c1cc2ccccc2o1)N1CCN(Cc2ccccc2)CC1
inactive: all assays above

Brc1ccccc1-c1ccccc1
inactive: all assays above

NCCOCCN
inactive: all assays above

C/C=C1\NC(=O)[C@H]2CSSCC/C=C/[C@H](CC(=O)N[C@H](C(C)C)C(=O)N2)OC(=O)C(C(C)C)NC1=O (stereo partly drawn)
active: [1] 1.46 µM | [2] 0.00463 µM | [3] 1.87 µM | [4] 4.57 µM | [5] 0.735 µM | [6] 11.4 µM | [7] 2.56 µM | [8] 7.21 µM

CCCCNc1cc(C(=O)O)cc(S(N)(=O)=O)c1Oc1ccccc1
inactive: all assays above

CC[C@H](C)[C@H](N)C1=N[C@H](C(=O)N[C@@H](CC(C)C)C(=O)N[C@H](CCC(=O)O)C(=O)N[C@H](C(=O)N[C@H]2CCCCNC(=O)[C@H](CC(N)=O)NC(=O)[C@@H](CC(=O)O)NC(=O)[C@H](Cc3cnc[nH]3)NC(=O)[C@@H](Cc3ccccc3)NC(=O)[C@H]([C@@H](C)CC)NC(=O)[C@@H](CCCN)NC2=O)[C@@H](C)CC)CS1 ({Ileψ(thiazoline)Cys}-L[dE]IK[dOrn]I[dF]H[dD]N; lactam 4-C)
inactive: all assays above

O=C(O)COC(=O)Cc1ccccc1Nc1c(Cl)cccc1Cl
inactive: all assays above

CCCOc1ccc(C(=O)OCCN(CC)CC)cc1N
inactive: all assays above

COc1ccccc1N1CCN(CC(O)COc2cccc3ccccc23)CC1 (stereo not drawn)
active: [5] 23 µM
inactive: all other assays above

Cc1c(Cl)cccc1Nc1ncccc1C(=O)O
inactive: all assays above

Oc1ccc(Sc2ccc(O)cc2)cc1
active: [2] 69.4 µM | [4] 69.8 µM | [6] 70.4 µM
inactive: all other assays above
